Inconclusive results are not listed. Calls of active or inactive are those of the source. Unless noted, the call rests on the fitted dose curve; in most records, active means well fitted curve in the direction sought with a large enough effect in the repeat runs; inconclusive means weak or mixed curves; inactive means no such curve, though single readings can be large; an effect the other way counts as inactive or inconclusive.

Assay [1] can be described thus: qHTS assay to identify small molecule agonists of the sonic hedgehog signaling (Shh) pathway (AID 1259368; calls by dose curve; further: series mostly up to about 92 µM; nearly all actives have a fitted effect of over 15% in size). A digest of the protocol: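 NIH/3T3-derived 3T3Gli1-Luc cells carrying a stably integrated Gli1 response element–firefly luciferase reporter were plated, left 4 hr at 37 C, then given compounds in DMSO for 24 hr. Luminescence was read 30 min after adding luciferase reagent.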

The nature of assay [2]: qHTS assay to identify small molecule antagonists of the sonic hedgehog signaling (Shh) pathway (AID 1259369; calls by dose curve; further: nearly all actives have a fitted effect of over 45% in size). A digest of the protocol: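 NIH/3T3-derived 3T3Gli1-Luc cells with stably integrated Gli1-Luc reporter were preincubated 4hr at 37 C, then given compounds in DMSO plus Shh conditioned medium and incubated 24hr. Firefly luciferase luminescence read after 30min reagent at room temperature.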

Assay [3] is described as follows: qHTS assay to identify small molecule agonists of the androgen receptor (AR) signaling pathway in the presence of an antagonist - cell viability counter screen (AID 1259379). Further: series mostly up to about 92 µM; nearly all actives have a fitted effect of over 25% in size. In short, it runs like this: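 MDA-kb2 human breast carcinoma cells (stable MMTV-luciferase, AR/GR responsive) were seeded 3,000 cells/well, pre-incubated 5 hr at 37C without CO2, then given 3.0uM nilutamide and compounds at 15 concentrations for 16 hr. Viability was read by CellTiter-Fluor fluorescence.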

A short description of assay [4]: qHTS assay to identify small molecule agonists of the estrogen receptor beta (ER-beta) signaling pathway - cell viability counter screen (AID 1259380). Further: nearly all actives have a fitted effect of over 30% in size. Further: potency means the concentration at half of the fitted maximal effect. In short, it runs like this:
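ER-beta-UAS-bla HEK293T cells in medium with 2% charcoal-stripped FBS were preincubated 6 hr at 37C, dosed with compound in DMSO for 16 hr, then after the bla read, CellTiter-Glo was added for 30 min at room temperature; luminescence recorded.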

A short description of assay [5]: qHTS assay to identify small molecule antagonists of the estrogen receptor beta (ER-beta) signaling pathway - cell viability counter screen (AID 1259382). Further: series mostly up to about 92 µM; nearly all actives have a fitted effect of over 55% in size. In short, it runs like this:
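ER-beta-UAS-bla HEK293T cells (2,000/well, 2% charcoal-stripped FBS) were pre-incubated 6 hr at 37C, then given compound plus 1nM final 17-beta-estradiol for 16 hr. Viability was read in the same wells by CellTiter-Glo luminescence after 30 min at room temperature.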

Assay [6] in a line: qHTS assay to identify small molecule agonists or antagonists of the thyroid stimulating hormone receptor (TSHR) signaling pathway - wild type cell line counter screen (AID 1259384; calls by dose curve). A digest of the protocol: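 Wild-type HEK293 cells were plated 18 h at 37 C/5% CO2, pin-dosed with compound plus Ro20-1724 medium, held 30 min at room temperature, then given cAMP-d2 and anti-cAMP-cryptate; fluorescence was read after 1 h. Fifteen concentrations, triplicate.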

Assay [7] concerns the target Thyrotropin receptor (Homo sapiens) (UniProt P16473). The assay can be described thus: qHTS assay to identify small molecule antagonists of the thyroid stimulating hormone receptor (TSHR) signaling pathway (AID 1259385; calls by dose curve; further: nearly all actives have a fitted effect of over 20% in size). A digest of the protocol:
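TSHR-HEK293 cells were plated and held 18 h at 37C/5% CO2, then given compound plus Ro20-1724 and stimulated with TSH at 1.5 ng/mL final. After 30 min at room temperature, cAMP was detected with cAMP-d2/anti-cAMP-cryptate (1 h) by fluorescence.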

A short description of assay [8]: qHTS assay to identify small molecule agonists of the estrogen receptor alpha (ER-alpha) signaling pathway in the presence of an antagonist - cell viability counter screen (AID 1259386).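 Further: series mostly up to about 92 µM; cells exposed to compounds for 22 h at 37 °C before the viability read; nearly all actives have a fitted effect of over 30% in size.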 A digest of the protocol: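 VM7Luc4E2 cells (endogenous full-length ER-alpha, 4×ERE-luciferase) were held 5 days in phenol red-free medium with 10% charcoal-stripped FBS, plated, then given 10.0nM ICI-182,780 and compounds at 15 concentrations for 22hr at 37C; viability read by CellTiter-Fluor fluorescence.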

The target in assay [9] is Progesterone receptor (Homo sapiens) (UniProt P06401). In words: qHTS assay to identify small molecule agonists of the progesterone receptor (PR) signaling pathway (AID 1346784; calls by dose curve; further: nearly all actives have a fitted effect of over 30% in size). In short, it runs like this:
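HEK 293T PR-UAS-bla reporter cells, 2% charcoal-stripped FBS; 6 hr settle at 37C/5% CO2, compound (DMSO) 16 hr, LiveBLAzer B/G FRET substrate 2 hr RT, fluorescence intensity read.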

Assay [10] has the same target. In words: qHTS assay to identify small molecule antagonists of the progesterone receptor (PR) signaling pathway (AID 1346795; active means well fitted inhibition curve with a large enough effect in the signal ratio in the repeat runs, not every such curve was filed as active; the % refers to the signal ratio). A digest of the protocol: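 Beta-lactamase reporter, HEK293T PR-UAS-bla line; 2% charcoal-stripped FBS; 6 hr pre-incubation, 37C/5% CO2. Compound + R5020 1 nM final, 16 hr. LiveBLAzer B/G FRET substrate, 2 hr RT; fluorescence intensity read.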

Assay [11] is described as follows: qHTS assay to identify small molecule antagonists of the progesterone receptor (PR) signaling pathway - cell viability counter screen (AID 1346798). Further: series mostly up to about 92 µM; nearly all actives have a fitted effect of over 50% in size. A digest of the protocol:
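Luminescence readout (CellTiter-Glo, 30 min, RT) of viability in PR-UAS-bla HEK293T cells exposed to compound and R5020 agonist for 16 hr at 37C, 5% CO2; run in the same wells as the beta-lactamase reporter read.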

Assay [12] can be described thus: qHTS assay to identify small molecule antagonists of the TGF-beta/Smad signaling pathway - cell viability counter screen (AID 1346824). Further: nearly all actives have a fitted effect of over 50% in size. In short, it runs like this: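 SBE-bla HEK 293T cells were plated overnight at 37 C, then given compounds in DMSO plus TGF-beta1 (added as 0.25 ng/mL solution) for 5 hr. After the bla read, CellTiter-Glo was added to the same wells and luminescence read after 30 min at room temperature.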

Assay [13] in a line: qHTS assay to identify small molecule agonists of the TGF-beta/Smad signaling pathway - cell viability counter screen (AID 1346829). Further: top concentration of the series differs between compounds; nearly all actives have a fitted effect of over 45% in size. A digest of the protocol:
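Luminescence from CellTiter-Glo, read after a 30 min room-temperature incubation, gives cell viability of SBE-bla HEK 293T cells treated 5 hr with compounds at 37 C.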

Assay [14] can be described thus: qHTS assay to identify small molecule agonists of the TGF-beta/Smad signaling pathway (AID 1346859; active means well fitted activation curve with a large enough effect in the signal ratio in the repeat runs, not every such curve was filed as active; the % refers to the signal ratio; further: series mostly up to about 77 µM). In short, it runs like this: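 Read-out: fluorescence at 460 and 530 nm (405 nm excitation) after a 2 hr room-temperature incubation with beta-lactamase FRET substrate. SBE-bla HEK 293T cells had been treated with test compounds for 5 hr at 37 C.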
The target in assay [15] is Thyrotropin-releasing hormone receptor (Homo sapiens) (UniProt P34981). In words: qHTS assay to identify small molecule antagonists of the thyrotropin-releasing hormone receptor (TRHR) signaling pathway (AID 1346877; active means well fitted inhibition curve with a large enough effect in the repeat runs, not every such curve was filed as active; further: series mostly up to about 51 µM). A digest of the protocol: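 TRHR-expressing HEK293 cells were seeded, cultured 18 h at 37 °C, then loaded with calcium dye for 2 h. Compounds were pre-incubated 5 min at room temperature before 1 nM TRH (final) was added, and kinetic fluorescence was recorded for 3 min.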
Chain of Thyrotropin-releasing hormone receptor (Homo sapiens) (P34981 whole entry, looked up): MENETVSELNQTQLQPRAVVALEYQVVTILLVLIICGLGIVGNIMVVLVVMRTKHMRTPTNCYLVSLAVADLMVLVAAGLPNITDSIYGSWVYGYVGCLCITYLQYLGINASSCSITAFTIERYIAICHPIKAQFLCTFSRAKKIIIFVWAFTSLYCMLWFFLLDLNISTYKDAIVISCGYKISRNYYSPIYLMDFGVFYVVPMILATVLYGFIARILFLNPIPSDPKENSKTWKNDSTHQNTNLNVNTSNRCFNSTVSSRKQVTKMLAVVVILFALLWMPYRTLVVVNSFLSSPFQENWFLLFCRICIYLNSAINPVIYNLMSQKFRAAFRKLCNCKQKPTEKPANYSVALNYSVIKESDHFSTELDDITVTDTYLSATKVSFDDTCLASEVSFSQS

Assay [16] addresses Estrogen receptor (Homo sapiens) (UniProt P03372). The assay can be described thus: qHTS assay to identify small molecule agonists of the estrogen receptor alpha (ER-alpha) signaling pathway in the presence of an antagonist (AID 1259383; calls by dose curve; further: top concentration of the series differs between compounds; nearly all actives have a fitted effect of over 15% in size). In short, it runs like this:
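VM7Luc4E2 cells (endogenous full-length ER-alpha, 4×ERE-luciferase) were precultured 5 days in phenol red-free medium with 10% charcoal-stripped FBS, given 10.0nM ICI-182,780 (final), then treated with compounds at 15 concentrations for 22hr at 37C; luminescence read with ONE-Glo.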

A short description of assay [17]: qHTS assay to identify small molecule agonists of the progesterone receptor (PR) signaling pathway - cell viability counter screen (AID 1346799; calls by dose curve; further: nearly all actives have a fitted effect of over 45% in size). A digest of the protocol:
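HEK293T PR-UAS-bla, 3,000 cells/well, 2% charcoal-stripped FBS; 6 h settle, compound 16 h at 37C/5% CO2; LiveBLAzer 2 h RT, then CellTiter-Glo 30 min RT, luminescence read.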

For assay [18], the target named is Estrogen receptor beta (Homo sapiens) (UniProt Q92731). The assay can be described thus: qHTS assay to identify small molecule agonists of the estrogen receptor beta (ER-beta) signaling pathway (AID 1259377; active means well fitted activation curve with a large enough effect in the signal ratio in the repeat runs, not every such curve was filed as active; the % refers to the signal ratio). A digest of the protocol: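 Beta-lactamase reporter readout: fluorescence of LiveBLAzer B/G FRET substrate after 2 h at room temperature, following 16 h compound treatment of ER-beta-UAS-bla HEK293T cells at 37C in 2% charcoal-stripped FBS medium.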
Chain of Estrogen receptor beta (Homo sapiens) (Q92731 whole entry, looked up): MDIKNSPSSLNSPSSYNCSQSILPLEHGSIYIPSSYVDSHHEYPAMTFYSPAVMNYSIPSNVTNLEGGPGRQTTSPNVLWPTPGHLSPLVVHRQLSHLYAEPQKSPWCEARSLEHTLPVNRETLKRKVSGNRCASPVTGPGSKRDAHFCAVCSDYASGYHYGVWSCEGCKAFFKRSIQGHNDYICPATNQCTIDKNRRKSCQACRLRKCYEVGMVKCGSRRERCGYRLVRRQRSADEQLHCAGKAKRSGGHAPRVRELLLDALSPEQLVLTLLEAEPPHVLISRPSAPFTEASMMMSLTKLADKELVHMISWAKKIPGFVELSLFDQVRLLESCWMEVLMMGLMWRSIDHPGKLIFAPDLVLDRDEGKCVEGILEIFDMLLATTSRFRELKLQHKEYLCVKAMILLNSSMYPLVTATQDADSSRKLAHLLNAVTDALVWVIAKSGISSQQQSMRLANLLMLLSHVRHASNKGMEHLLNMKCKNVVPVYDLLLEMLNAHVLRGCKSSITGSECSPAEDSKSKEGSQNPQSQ

Assay [19] shares this target. In words: qHTS assay to identify small molecule antagonists of the estrogen receptor beta (ER-beta) signaling pathway (AID 1259378; active means well fitted inhibition curve with a large enough effect in the signal ratio in the repeat runs, not every such curve was filed as active; the % refers to the signal ratio). In short, it runs like this: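 ER-beta-UAS-bla HEK293T (GripTite) cells in 2% charcoal-stripped FBS medium were preincubated 6 hr at 37C, dosed with compound, then stimulated with 1 nM E2 (final) for 16 hr; beta-lactamase reporter read by B/G FRET fluorescence after 2 hr substrate loading.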

Assay [20] addresses Androgen receptor (Homo sapiens) (UniProt P10275). The assay can be described thus: qHTS assay to identify small molecule agonists of the androgen receptor (AR) signaling pathway in the presence of an antagonist (AID 1259381; calls by dose curve; further: nearly all actives have a fitted effect of over 15% in size). A digest of the protocol: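 MDA-kb2 human breast carcinoma cells carrying an MMTV-luciferase reporter (AR- and GR-responsive) were treated with compounds at 15 concentrations plus 3.0uM final nilutamide for 16hr at 37C without CO2; luminescence was read after ONE-Glo addition.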

Chain of Progesterone receptor (Homo sapiens) (P06401 whole entry, looked up): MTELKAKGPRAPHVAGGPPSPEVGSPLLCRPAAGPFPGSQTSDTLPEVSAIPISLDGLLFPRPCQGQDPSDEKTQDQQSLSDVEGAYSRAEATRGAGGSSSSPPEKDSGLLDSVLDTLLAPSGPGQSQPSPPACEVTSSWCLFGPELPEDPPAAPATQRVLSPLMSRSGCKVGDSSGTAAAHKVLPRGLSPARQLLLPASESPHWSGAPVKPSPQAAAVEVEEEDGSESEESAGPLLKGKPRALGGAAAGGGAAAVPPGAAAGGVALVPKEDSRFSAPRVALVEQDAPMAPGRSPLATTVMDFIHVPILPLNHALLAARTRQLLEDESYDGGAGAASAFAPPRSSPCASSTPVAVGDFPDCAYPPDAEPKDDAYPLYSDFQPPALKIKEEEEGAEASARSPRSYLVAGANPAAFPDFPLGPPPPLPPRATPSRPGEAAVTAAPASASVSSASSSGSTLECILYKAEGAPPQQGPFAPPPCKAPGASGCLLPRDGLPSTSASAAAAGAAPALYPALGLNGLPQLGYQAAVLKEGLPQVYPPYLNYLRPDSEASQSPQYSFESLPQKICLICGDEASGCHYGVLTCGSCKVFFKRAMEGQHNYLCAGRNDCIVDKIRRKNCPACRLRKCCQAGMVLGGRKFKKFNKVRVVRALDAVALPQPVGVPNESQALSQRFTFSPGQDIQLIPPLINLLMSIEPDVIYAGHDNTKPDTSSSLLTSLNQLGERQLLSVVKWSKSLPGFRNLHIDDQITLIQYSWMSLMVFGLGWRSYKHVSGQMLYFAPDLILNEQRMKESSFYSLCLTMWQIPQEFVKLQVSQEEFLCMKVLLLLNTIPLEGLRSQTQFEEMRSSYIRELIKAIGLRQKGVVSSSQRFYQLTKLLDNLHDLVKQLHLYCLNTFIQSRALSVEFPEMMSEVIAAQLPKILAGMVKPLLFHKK
Chain of Thyrotropin receptor (Homo sapiens) (P16473 whole entry, looked up): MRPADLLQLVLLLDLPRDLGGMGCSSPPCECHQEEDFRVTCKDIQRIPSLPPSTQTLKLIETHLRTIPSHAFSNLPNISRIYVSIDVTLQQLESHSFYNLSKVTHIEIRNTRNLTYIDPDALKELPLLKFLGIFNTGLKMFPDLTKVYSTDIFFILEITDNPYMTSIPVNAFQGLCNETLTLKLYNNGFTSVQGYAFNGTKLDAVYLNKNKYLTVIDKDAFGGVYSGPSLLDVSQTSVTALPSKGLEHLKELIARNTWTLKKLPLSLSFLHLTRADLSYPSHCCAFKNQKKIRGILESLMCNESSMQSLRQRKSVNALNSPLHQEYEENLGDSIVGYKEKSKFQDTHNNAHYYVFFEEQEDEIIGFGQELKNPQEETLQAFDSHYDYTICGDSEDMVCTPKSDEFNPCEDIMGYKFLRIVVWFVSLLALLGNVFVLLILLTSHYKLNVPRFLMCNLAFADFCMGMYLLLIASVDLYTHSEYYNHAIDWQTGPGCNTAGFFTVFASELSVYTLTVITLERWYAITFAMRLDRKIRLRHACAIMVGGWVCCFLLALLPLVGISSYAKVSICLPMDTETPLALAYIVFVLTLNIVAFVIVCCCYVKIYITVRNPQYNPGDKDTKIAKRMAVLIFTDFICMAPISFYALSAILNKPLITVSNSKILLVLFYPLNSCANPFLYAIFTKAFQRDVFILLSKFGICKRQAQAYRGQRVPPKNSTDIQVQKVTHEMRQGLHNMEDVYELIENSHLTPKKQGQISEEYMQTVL
Chain of Estrogen receptor (Homo sapiens) (P03372 whole entry, looked up): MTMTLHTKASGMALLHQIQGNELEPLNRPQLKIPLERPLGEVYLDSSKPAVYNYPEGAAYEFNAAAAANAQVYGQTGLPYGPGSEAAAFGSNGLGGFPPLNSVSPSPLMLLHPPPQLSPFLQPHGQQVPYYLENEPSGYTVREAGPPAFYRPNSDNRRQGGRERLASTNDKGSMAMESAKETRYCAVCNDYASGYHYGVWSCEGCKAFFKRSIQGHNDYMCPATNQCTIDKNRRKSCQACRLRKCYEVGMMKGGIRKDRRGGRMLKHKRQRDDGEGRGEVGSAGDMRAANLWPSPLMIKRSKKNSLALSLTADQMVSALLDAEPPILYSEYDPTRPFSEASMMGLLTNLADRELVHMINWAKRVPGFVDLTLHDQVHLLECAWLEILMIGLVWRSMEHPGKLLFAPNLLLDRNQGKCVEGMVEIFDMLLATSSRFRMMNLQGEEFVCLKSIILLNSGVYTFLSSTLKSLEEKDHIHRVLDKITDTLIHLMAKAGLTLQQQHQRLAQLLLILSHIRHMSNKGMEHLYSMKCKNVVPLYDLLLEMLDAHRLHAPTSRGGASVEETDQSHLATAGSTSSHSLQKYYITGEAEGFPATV
Chain of Androgen receptor (Homo sapiens) (P10275 whole entry, looked up): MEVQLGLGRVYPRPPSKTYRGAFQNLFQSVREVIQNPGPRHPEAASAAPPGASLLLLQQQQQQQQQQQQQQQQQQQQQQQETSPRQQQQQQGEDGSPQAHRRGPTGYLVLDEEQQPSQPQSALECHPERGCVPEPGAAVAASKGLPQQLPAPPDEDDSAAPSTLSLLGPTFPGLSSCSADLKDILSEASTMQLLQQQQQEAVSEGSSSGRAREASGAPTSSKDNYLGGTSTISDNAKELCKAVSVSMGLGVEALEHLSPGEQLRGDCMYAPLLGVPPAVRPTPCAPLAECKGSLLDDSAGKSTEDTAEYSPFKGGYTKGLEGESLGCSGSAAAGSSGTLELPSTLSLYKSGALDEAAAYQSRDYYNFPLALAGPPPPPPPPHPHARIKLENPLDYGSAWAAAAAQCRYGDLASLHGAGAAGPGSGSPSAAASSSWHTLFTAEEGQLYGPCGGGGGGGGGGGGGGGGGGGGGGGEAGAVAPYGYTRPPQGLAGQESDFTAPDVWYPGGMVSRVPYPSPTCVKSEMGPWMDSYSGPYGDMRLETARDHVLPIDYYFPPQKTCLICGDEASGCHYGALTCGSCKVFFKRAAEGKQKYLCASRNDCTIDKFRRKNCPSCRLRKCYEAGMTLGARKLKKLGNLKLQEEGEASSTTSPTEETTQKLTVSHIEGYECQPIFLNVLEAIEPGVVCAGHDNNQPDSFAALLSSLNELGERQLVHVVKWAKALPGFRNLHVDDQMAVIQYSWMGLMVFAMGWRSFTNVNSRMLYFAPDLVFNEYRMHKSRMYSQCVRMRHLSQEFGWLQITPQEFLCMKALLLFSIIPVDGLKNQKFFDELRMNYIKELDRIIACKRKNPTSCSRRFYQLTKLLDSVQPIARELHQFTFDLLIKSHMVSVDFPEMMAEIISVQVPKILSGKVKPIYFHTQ

Regarding `CCCCCC`, the Potency entry in assay [1], in assay [2], in [3], in assay [4], in assay [5] and in [6] was “inactive” in each case. The Potency entry in assay [7], in [8], in [9], in assay [10], in assay [11] and in [13] was “inactive” in each case. Moreover, the Potency result in assay [14] is “inactive”. Also, the result in assay [12] and in assay [15] was inactive.

As to `Cc1ccc(Nc2c(F)cccc2Cl)c(CC(=O)O)c1`, the Potency result in assay [1], in [2], in [3], in [16], in [6] and in [8] was “inactive” each time. For the same compound, the Potency result in assay [9] and in [14] was “inactive” each time. Further, the Potency in [4] was 26.6 µM (active). Further, the result in assay [15] was inactive.

Take `CC(=O)NNC(C)=O`: the Potency entry in [1], in [2], in assay [3], in [4], in assay [5] and in [6] was “inactive” throughout. In addition, the Potency entry in [7], in assay [8], in [9], in [10], in assay [17] and in [13] was “inactive” in each case. The Potency entry in assay [14] is “inactive”. Besides, the compound was classed as inactive in [12] and in assay [15].

Consider `CC(=O)OCC(C)C`, for which the Potency result in assay [1], in assay [18], in assay [19], in assay [3], in assay [20] and in assay [16] was “inactive” throughout. Also, the Potency result in assay [8], in [9], in [10], in assay [11], in assay [17] and in assay [13] was “inactive” throughout. The Potency result in [14] is “inactive”. The outcome in assay [12] and in assay [15] was inactive.

In the case of `CC(C(=O)O)c1ccc(C(=O)c2cccs2)cc1` (stereo not given), the Potency entry in [1], in [18], in [3], in assay [4], in assay [5] and in [8] was “inactive” each time. In addition, the Potency entry in [9], in assay [10], in [11], in assay [17], in assay [13] and in assay [14] was “inactive” each time. Besides, the result in assay [12] and in [15] was inactive.

As to `COc1cc(S(=O)(=O)Nc2ccccc2)c(OC)cc1N`, the Potency entry in [1], in assay [18], in assay [19], in [5], in [6] and in assay [7] was “inactive” each time. Further, the Potency entry in assay [8], in [10], in assay [11] and in [14] was “inactive” in each case. Besides, the call in [12] and in [15] was inactive.

For `CN1C(CSCC(F)(F)F)Nc2cc(Cl)c(S(N)(=O)=O)cc2S1(=O)=O` (stereo not given), the Potency entry in assay [1], in assay [18], in assay [19], in assay [4], in [20] and in [5] was “inactive” each time. In addition, the Potency entry in assay [16], in assay [6], in assay [8], in assay [9], in assay [10] and in assay [13] was “inactive” each time. Moreover, in assay [14], the Potency result is “inactive”. The call in [12] was inactive.

The values are drawn from PubChem BioAssay (Tox21).
